Here are results for 40 compounds from PubChem BioAssay (NCI).

The panel holds about 79,000 compounds, 15% with a hit somewhere; the sample as a whole holds those more often. Unmarked numbers belong to inactive results. The source made the active and inactive calls. No stated cut-off is given here; in the data, active means growth inhibition above about 70%; inactive means the rest.

The assay in a line: NCI Yeast Anticancer Drug Screen. Data for the mec2-1 strain (AID 157). The note with it: S. cerevisiae mec2-1 strain, at 50.0 µM, hits give high values. The procedure:
Growth inhibition of yeast strains with defined genetic alterations is measured as a screen for potential anti-cancer activity. Selected strains with alterations in DNA damage repair or cell cycle control were exposed to compounds and growth inhibition was measured relative to vehicle treated controls. The strain used in this assay is mec2-1
As to `COc1c(O)c(/C=C/C(=O)NN)cc2ccoc12`, the growth inhibition was -10.3%. Under `Cc1ccc(S(=O)(=O)NC(=O)NC23CC4CC(CC(F)(C4)C2)C3)cc1` stands 21.4%. Under `O=C(O)C1CCCCN1O` (stereo not given) stands -2.15%. Regarding `O=C(O)c1cccc(Sc2ccccc2)c1`, the growth inhibition was 9.25%. Under `O=S(=O)(O)CCNC(=S)C(=S)NCCS(=O)(=O)O` stands 14.2%; under `Cc1cc2nccnc2cc1C`, -65.8%; under `Cc1ccc([N+](=O)[O-])cc1NC(=O)NCCCl`, 4.55%. The value for `O=C1/C(=C/c2ccc3c(c2)OCO3)CCC1CN1CCOCC1` (stereo not given) was 94.1% (active); that for `CCCCCCOC(=O)C(O)C(C)(Cl)c1ccccc1` (stereo not given) was 9.9%. As to `NC1=NC2(COC(c3ccccc3)(c3ccccc3)c3ccccc3)OC(COC(c3ccccc3)(c3ccccc3)c3ccccc3)C(O)C2O1` (stereo not given), the growth inhibition is -5.4%. As to `CCOc1ccc(NC(=O)c2cccc(C(=O)Nc3ccc(OCC)cc3)c2)cc1`, the growth inhibition is -12.3%. Under `O=C1S/C(=C2\C(=O)N(CN3CCCCC3)c3ccc(Br)cc32)C(=O)N1CN1CCCCC1` stands -2.9%; under `O=C(Cc1ccc(Cl)cc1)c1ccccc1Cl`, 2.75%. Take `NC(CSS(=O)(=O)O)=NCCCCC1CCCCC1`: the growth inhibition is -2.75%. Take `COc1ccc(NC(=O)CC(=O)N2N=C(N(CCC#N)c3ccc(Cl)cc3)CC2c2ccccc2)cc1` (stereo not given): the growth inhibition is -17%. In the case of `Oc1cncc2ccccc12`, the growth inhibition is 5.2%. Take `O=C(OCCN1CCOCC1)C1C[C@@H](O)CN1C(=O)c1ccc2c(c1)OCO2` (stereo not given in full): the growth inhibition is -5.85%.

`O=C(O)c1ccc([C@@H]2C(=O)N(O)[C@@H]3C=CC[C@@H]32)cc1`: the growth inhibition was -12.8%. Turning to `O=C(NCc1cccnc1)C1COc2cc(-c3cc(=O)c4ccccc4o3)ccc2O1` (stereo not given), the growth inhibition is -18.9%. Regarding `O/N=C1\C(=C\c2ccc3c(c2)OCCO3)CCCC1C(NO)c1ccc2c(c1)OCCO2` (stereo not given), the growth inhibition was 16.7%. Regarding `CCCCCC1SCC(=O)N1c1nncs1` (stereo not given), the growth inhibition was -21.1%.

As to `C=CCSC(C)=O`, the growth inhibition was -0.05%. Under `CC(C)(NC(=O)OC12CC3CC(CC(C3)C1)C2)C(=O)O` stands -20.1%; under `CC1=C(C(=O)CC(=O)C(=O)Nc2ccc(C)cc2C)Sc2ccccc2N1`, -20.9%. The value for `Cc1ccccc1NC(=O)C(C)C` was -5.7%; that for `Cn1nc(C(F)(F)C(F)(F)C(F)(F)F)nc1C(F)(F)C(F)(F)C(F)(F)F` was 3.6%; that for `CCOc1ccc2nc(NC(=O)C(=O)C(C(=O)c3ccccc3F)C3OC(=O)c4ccccc43)sc2c1` (stereo not given) was 9%. In the case of `[Cu+2].[NH-]C(Cc1ccc(O)cc1)C(=O)O.[NH-]C(Cc1ccc(O)cc1)C(=O)O` (stereo not given), the growth inhibition was 1.55%.

Consider `CC(=O)CC(C)=NCCN=C(C)CC(C)=O.[Cu]`, for which the growth inhibition is 64.2%. For `O=C(CN1CCC(O)(c2ccccc2)CC1)N1CCN(/C=C/c2ccccc2)CC1`, the growth inhibition was -0.45%. Consider `COc1cccc(C2CC(C)=Nc3c(ccc4c3C(=O)c3ccccc3C4=O)N2)c1O` (stereo not given), for which the growth inhibition was 17.9%. The value for `Clc1ccnnc1Cl` was -30.8%. The value for `CC1(c2ccc(C(O)c3ccccc3)s2)OCCO1` (stereo not given) was 7.3%; that for `N#Cc1c2c(c(-c3cccs3)n(C3OC(CO)C(O)C(O)C3O)c1=S)CCc1ccccc1-2` (stereo not given) was -9.55%; that for `CCOC(=O)C(N=Nc1ccc(C)cc1Br)C(C)=O` (stereo not given) was 13.9%. In the case of `NCCC(=O)O`, the growth inhibition is 14.9%.

On to `COc1c2occc2c(S(=O)(=O)O)c2ccc(=O)oc12`, for which the growth inhibition was 4.05%. In the case of `COc1ccc(CSC(=S)Nc2ccc(F)c(C)c2)cc1`, the growth inhibition was 14.4%. The value for `Nc1nc(N)nc(SCCO)n1` was 1.55%; that for `COc1ccc(C(C)Nc2cc(OC)c(OC)c(OC)c2)cc1` (stereo not given) was -14.1%.
